Reference: PubChem BioAssay (NCATS)
Inconclusive results are not listed. A number with no mark means an inactive call. The source made the active and inactive calls. The call rests on the fitted dose curve.

Assay: Cytotoxicity counterscreen for inhibitors of SARS-CoV-2 cell entry (AID 1645845); further: nearly all actives have a fitted effect of over 50% in size
Settings: cell viability (SARS-CoV-2 entry assay cells); series mostly up to 57.1 µM; activity change, negative = cytotoxicity: at the top concentration
Excerpt: Assay Provider: Wei Zheng, Ph.D.
National Center for Advancing Translational Sciences, National Institute of Health, Rockville, MD.
SARS-CoV-2 spike protein, within the viral envelope, mediates viral attachment and infection of host cells. The SARS-CoV-2 spike protein specifically binds to the host receptor ACE2 (Angiotensin-converting enzyme 2). This interaction promotes endocytosis of the viral particle, additional events lead to viral-host cell membrane fusion and release of the viral contents, allowing viral replication.
While SARS-CoV-2 requires BSL-3 facilities for live virus work, pseudo-typed partices (PP) that incorporate SARS-CoV-2 spike proteins without replication elements could facilitate studies on viral entry mechanisms in a BSL-2 setting. This PP cell entry assay could also enable screening of small molecule compound libraries in BSL-2 setting to identify inhibitors of SARS-CoV-2 cell entry. To eliminate false positive compounds, ATP content cytotoxicity assay was screened in the same cell line.
SEQUENCE No. (e.g., 1, 2, 3, etc.); […] (e.g., Cells, Incubation, Reagent, etc.); VALUE and DESCRIPTION.
1. Cells. Seed 1500 HEK293-ACE2 cells (Expi293F with stable expression of human ACE2) in 2 uL/well media (DMEM, 10% FBS, 1x L-glutamine, 1x Pen/Strep, 1 ug/ml puromycin) in white 1536-well assay plates (Greiner #782073).
2. Incubation. Incubate at 37 C with 5% CO2 overnight (~16 h).
3. Compounds. Dispense 23 nL/well compounds in DMSO via pin transfer.
4. Incubation. Incubate for 1 h at 37C 5% CO2.
5. Reagent. Dispense 2 uL/well of media (DMEM, 10% FBS, 1x L-glutamine, 1x Pen/Strep, 1 ug/ml puromycin).
6. Incubation. Incubate at for 48h at 37C 5% CO2
7. Reagent. Dispense 4 uL/well of ATPLite 1step luminescence assay reagent (PerkinElmer #6016739).
8. Incubation. Incubate for 15 min at room temperature.
9. Detection. Read luminescence signal (Viewlux plate reader, PerkinElmer). Data was normalized with wells containing cells as 100%, and wells without cells (media only control) as 0%.
On the % scale 0 is the no-effect control and ±100 the full control effect; potency means the concentration at half of the fitted maximal effect.

SMILES | outcome | activity change, negative = cytotoxicity | Potency
CN1CCN(c2ccc(-c3cccc(CN4CCOCC4)c3)cc2NC(=O)c2c[nH]c(=O)cc2C(F)(F)F)CC1 | inactive [at 37.9 µM] | – | –
CC(C)[C@@H](CS(=O)(=O)C(C)C)N1C(=O)[C@@](C)(CC(=O)O)C[C@H](c2cccc(Cl)c2)[C@H]1c1ccc(Cl)cc1 | – | -2.85% | –
CCC(=O)O[C@@H]1[C@@H](C)O[C@@H](O[C@H]2[C@H](N(C)C)[C@@H](O)[C@H](O[C@H]3[C@@H](CC=O)C[C@@H](C)[C@@H](OC(C)=O)/C=C/C=C/C[C@@H](C)OC(=O)C[C@@H](OC(=O)CC)[C@@H]3OC)O[C@@H]2C)C[C@]1(C)OC(C)=O | – | -25.9% | –
N[C@H](Cc1ccccc1)C(=O)O | inactive [at 27.1 µM] | – | –
CC(C)(C)Sc1c(CC(C)(C)C(=O)O)n(Cc2ccc(Cl)cc2)c2ccc(OCc3ccc4ccccc4n3)cc12 | inactive | – | –
COc1cccc(-c2c(C)n(Cc3c(F)cccc3C(F)(F)F)c(=O)n(C[C@H](NCCCC(=O)O)c3ccccc3)c2=O)c1F | – | – | inactive
CC(C)[C@]12O[C@H]1[C@@H]1O[C@@]13[C@@]1(C)CCC4=C(COC4=O)[C@@H]1C[C@@H]1O[C@@]13C2=O | – | -35% | –
C=C1/C(=C/C=C2\CCCC3(C)[C@@H]([C@H](C)/C=C/C=C/C(O)(CC)CC)CC[C@@H]23)C[C@@H](O)C[C@@H]1O (stereo not given in full) | inactive | – | –
Cc1c(O)c(=O)ccn1C | inactive [at 114 µM] | – | –
C[C@]1(C(=O)N(CCCC(=O)O)Cc2cccc(Cl)c2)CCN1C(=O)c1csc2ccccc12 | – | -2.68% | –
CC=CC1=C(C(=O)O)N2C(=O)[C@@H](NC(=O)[C@H](N)c3ccc(O)cc3)[C@H]2SC1 | – | 1.38% [at 27.1 µM] | –
CCCCCCCCCCCCCCCCCC(=O)[O][Al] | – | 0.759% [at 5.25 µM] | –
CN1C(=O)[C@@H](NC(=O)c2cc(Cc3ccccc3)on2)COc2ccccc21 | – | -27.7% | –
COc1nc(N)nc2c1ncn2C1OC(CO)C(O)C1O (stereo not given) | – | 2.4% | –
CC(C=CC1=C(C)CCCC1(C)C)=CC=CC(C)=CC(=O)Oc1c(C)c(C)c2c(c1C)CC[C@@](C)(CCC[C@H](C)CCC[C@H](C)CCCC(C)C)O2 | – | -2.74% [at 5.25 µM] | –
C[N+]1(C)[C@@H]2CC(OC(=O)C(O)(c3cccs3)c3cccs3)C[C@H]1[C@H]1O[C@@H]12 (stereo not given in full) | inactive | – | –
CCCCCCCCCCCCCCCC(=O)OC1CCCn2c1nc(C)c(CCN1CCC(c3noc4cc(F)ccc34)CC1)c2=O (stereo not given) | inactive | – | –
COc1ccc(-n2cnc3cc(C(=O)N4CCCCC4)ccc32)cc1 | inactive | – | –
C=C1CCC[C@]2(C)C=C3OC(=O)C(C)=C3C[C@@H]12 | inactive | – | –
CO/N=C(\C(=O)N[C@@H]1C(=O)N2C(C(=O)O)=C(CSc3cnns3)CS[C@H]12)c1csc(N)n1 | – | -8.04% | –

SMILES | outcome | activity change, negative = cytotoxicity | Potency
Cc1cc(C)cc(Oc2ccc(CNC(=O)[C@H](C)N)cc2C)c1 | inactive | – | –
C[C@@H](Oc1cc(C(=O)Nc2ccc(C(=O)N3CCN(C)CC3)cc2)nnc1N)c1c(Cl)ccc(F)c1Cl | – | – | 28.2 µM (active)
CCO/N=C(\C(=O)N[C@@H]1C(=O)N2C(C(=O)O)=C(Sc3nc(-c4cc[n+](C)cc4)cs3)CS[C@H]12)c1nsc(NP(=O)(O)O)n1 | – | 2.55% | –
COc1cc2c3c(n(CCCN4CCOCC4)c(=O)c2cc1OC)-c1cc2c(cc1C3=O)OCO2 | – | -29.9% | –
C[C@@H]1Cc2c([nH]c3ccccc23)[C@@H](c2c(F)cc(/C=C/C(=O)O)cc2F)N1CC(C)(C)F | inactive | – | –
CN(C)CC(c1ccc(O)cc1)C1(O)CCCCC1 (stereo not given) | – | 3.96% | –
C=C1C(=O)O[C@@H]2[C@H]3C(C)=CC[C@@]34O[C@@]4(C)CC[C@@H]12 | inactive | – | –
Cn1cc(-c2cc(Oc3cc(F)c(NC(=O)C4(C(=O)Nc5ccccc5)CC4)cc3F)ccn2)cn1 | – | -27.8% | –
C[Si](C)(C)O[Si](C)(C)O[Si](C)(C)C | inactive [at 114 µM] | – | –
COc1cc2ncnc(Nc3cccc(Cl)c3F)c2cc1OC(=O)N1CCN(C)C[C@H]1C | – | -4.7% | –
C=Cc1ccccc1 | inactive | – | –
CCCCC(O)c1ccccc1 (stereo not given) | – | 1.8% | –
O=C(OC1C[C@@H]2CC3C[C@@H](C1)N2CC3=O)c1c[nH]c2ccccc12 (stereo not given in full) | inactive | – | –
O=C(NOCCO)c1cc(CN2OCCCC2=O)c(F)c(F)c1Nc1ccc(I)cc1F | – | -9.84% | –
C=CCNC1=C2C[C@@H](C)C[C@H](OC)[C@H](O)[C@@H](C)/C=C(\C)[C@H](OC(N)=O)[C@@H](OC)/C=C\C=C(/C)C(=O)NC(=CC1=O)C2=O | – | – | 25.1 µM (active)
C=C[C@]1(C)C[C@@H](OC(=O)CSCCN(CC)CC)[C@]2(C)[C@H](C)CC[C@]3(CCC(=O)[C@H]32)[C@@H](C)[C@@H]1O | – | -10.1% | –
CCC(C(=O)O)[C@H]1CC[C@H](C)[C@H]([C@@H](C)[C@H](O)[C@H](C)C(=O)[C@H](CC)[C@H]2OC3(C=C[C@@H](O)[C@]4(CC[C@@](C)([C@H]5CC[C@](O)(CC)[C@H](C)O5)O4)O3)[C@H](C)C[C@@H]2C)O1 (stereo not given in full) | – | – | 2.51 µM (active)
Nc1nc2c(c(=O)[nH]1)N(C=O)C(CNc1ccc(C(=O)N[C@@H](CCC(=O)O)C(=O)O)cc1)CN2 (stereo not given in full) | inactive [at 0.702 µM] | – | –
OCCCNc1ccccc1 | inactive | – | –
O=C(/C=C/c1cccc(S(=O)(=O)Nc2ccccc2)c1)NO | – | – | 12.6 µM (active)
